For one assay, the target named is Albumin (Bos taurus) (UniProt P02769). Kind of assay: bovine serum albumin binders on microarray, profiling panel, artefact control for SMM control protein annotation, biochemical, small-molecule microarray, Alexa647 label, 635/667 nm fluorescence (AID 1118).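 Note: score merges 667 nm emission intensity and signal-to-noise per printed compound spot.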 The note with it: BSA-A647 binding, fluorescence 635 nm, higher = more signal.
The nature of assay [1]: small-molecule microarray binders of probe aXIP, primary screen, biochemical, NeuroSMM set, 635/667 nm fluorescence (AID 1119).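 Note: probe is the protein aXip251-270 applied at 1 µg/mL to compound-printed slides; binding of probe to printed compounds measured as 667 nm fluorescence plus signal to noise.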 The note with it: higher = more signal, called active from +8 up or from −8 down.
Assay [2] can be described thus: small-molecule binders of probe aNOTCH3, primary screen, biochemical, small-molecule microarray, 635/667 nm fluorescence (AID 1120).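 Note: probe is a biotin-tagged antibody raised against NOTCH3 rather than NOTCH3 protein; score merges spot fluorescence near 667 nm with spot signal to noise.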 The note with it: higher = more signal.
A short description of assay [3]: small-molecule binders of probe aNOTCH2, primary screen, biochemical, small-molecule microarray, 635/667 nm fluorescence (AID 1121).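 Note: score merges feature fluorescence read at 667 nm with its signal to noise.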 The note with it: higher = more signal.
Assay [4] concerns the target Carbonic anhydrase 2 (Homo sapiens) (UniProt P00918). Kind of assay: CAII small-molecule binders, profiling panel, biochemical, small-molecule microarray, Alexa647-labelled CAII (AID 1122). The note with it: CAII-A647 binding fluorescence, higher = more signal.
Assay [5] in a line: COS7 lysate on small-molecule microarray, probe aHis, 635 nm (AID 1123).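 Note: z-score combines 667nm fluorescence intensity with signal-to-noise per printed compound spot.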 The note with it: COS7 cell lysate, fluorescence, higher = more signal.
Assay [6] in a line: compound binding in COS7 lysate, probe aLAP1, primary screen, cell lysate, small-molecule microarray (AID 1124).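 Note: lysate comes from COS7 cells expressing LAP1 and is applied at 0.3 µg/mL; score merges spot fluorescence near 667 nm with signal-to-noise over triplicate slides.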 The note with it: probe aLAP1, fluorescence, higher = more signal.
Another assay has as its system Sam68 (KHDRBS1). Kind of assay: Sam68 small-molecule binders, primary screen, biochemical, small-molecule microarray, 635 nm fluorescence (AID 1125).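 Note: score merges 667 nm channel intensity with signal to noise over triplicate slides.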 The note with it: small-molecule microarray binding, higher = more signal.
In assay [7] the test system is Chordin-like protein 2 (CHRDL2). Kind of assay: CHRDL2 small-molecule binders, primary screen, biochemical, small-molecule microarray, 635 nm fluorescence (AID 1126).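 Note: printed compound slides probed with Chrdl2 protein at 4 µg/mL for 1 h at 4 C; score merges 667 nm emission intensity with signal to noise over three replicate slides.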 The note with it: small-molecule microarray binding, fluorescence 635 nm; higher = more signal.
For assay [8], the target named is Concanavalin-A (Canavalia ensiformis) (UniProt P02866). Kind of assay: ConA small-molecule binders, primary screen, artefact control for SMM control protein annotation, biochemical, small-molecule microarray, Alexa647 label, 635 nm (AID 1127).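 Note: z combines 667 nm emission intensity with signal-to-noise across three replicate slides.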 The note with it: ConA-A647 binding fluorescence, higher = more signal.

Structures are written as SMILES. Calls of active or inactive are those of the source.

Albumin (Bos taurus), sequence (P02769 whole entry, looked up): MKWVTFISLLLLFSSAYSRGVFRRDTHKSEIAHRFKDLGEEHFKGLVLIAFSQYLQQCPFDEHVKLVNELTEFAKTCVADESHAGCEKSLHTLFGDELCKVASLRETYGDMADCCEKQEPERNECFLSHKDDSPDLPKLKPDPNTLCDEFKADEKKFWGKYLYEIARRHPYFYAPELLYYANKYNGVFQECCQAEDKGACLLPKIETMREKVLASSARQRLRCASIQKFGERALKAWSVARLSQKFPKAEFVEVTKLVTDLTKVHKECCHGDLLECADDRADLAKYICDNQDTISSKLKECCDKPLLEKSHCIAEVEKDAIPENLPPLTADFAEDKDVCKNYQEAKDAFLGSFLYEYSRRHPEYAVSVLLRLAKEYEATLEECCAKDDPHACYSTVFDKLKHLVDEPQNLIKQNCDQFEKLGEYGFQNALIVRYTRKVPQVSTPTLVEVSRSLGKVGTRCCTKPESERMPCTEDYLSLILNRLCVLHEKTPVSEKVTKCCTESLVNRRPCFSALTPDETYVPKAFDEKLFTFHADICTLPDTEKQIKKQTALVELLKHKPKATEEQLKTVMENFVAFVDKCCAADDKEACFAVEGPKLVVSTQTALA
Concanavalin-A (Canavalia ensiformis), sequence (P02866 whole entry, looked up): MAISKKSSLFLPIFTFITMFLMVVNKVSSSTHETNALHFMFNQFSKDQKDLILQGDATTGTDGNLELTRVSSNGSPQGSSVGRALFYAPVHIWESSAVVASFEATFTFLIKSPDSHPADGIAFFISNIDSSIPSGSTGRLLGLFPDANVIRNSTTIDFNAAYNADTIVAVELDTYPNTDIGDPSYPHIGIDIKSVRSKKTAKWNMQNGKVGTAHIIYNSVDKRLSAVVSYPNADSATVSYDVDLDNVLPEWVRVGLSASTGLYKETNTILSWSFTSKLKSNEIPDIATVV

Regarding `COC(=O)C(CC#Cc1ccc2c(c1)[C@]1(C(=O)N2)[C@H](c2ccc(OCCO)cc2)N2[C@H](c3ccccc3)[C@H](c3ccccc3)OC(=O)[C@H]2[C@@H]1C(N)=O)C(=O)OC`, the composite z-score is 0.734 with Albumin (Bos taurus); -0.209 in assay [2]; -0.136 in assay [3]; 0.389 in [4]; 2.2 in assay [5]; 0.431 in assay [6]. For the same molecule, the values for the composite z-score (with Sam68 (KHDRBS1); in assay [7]; in assay [8]) were 1.06, -0.907 and 1.14, respectively. In assay [1], the composite Z-score was -0.0003 (inactive).

As to `CCCCC=C[C@@H](NC(=O)C(C)(C)C)c1ccccc1`, the composite z-score with Albumin (Bos taurus) was 0.743; in assay [2] it was 0.259; in [3], -0.0769; in [4], 0.509; in assay [5], -0.0783; in [6], 0.983. In addition, the composite z-score was 1.09 in the assay on Sam68 (KHDRBS1), -0.264 in assay [7] and 1.04 in assay [8]. For the same molecule, in assay [1], the composite Z-score was -0.424 (inactive).

In the case of `COc1ccc([Si](C)(C)[C@@H]2[C@@H](CC(=O)N(CCO)Cc3ccccc3)O[C@]3(C(=O)N(Cc4cccc(I)c4)c4ccccc43)[C@H]2C)cc1`, the composite z-score with Albumin (Bos taurus) was -0.783; in [2], 0.0522; in assay [3], -0.0576; in assay [4] it was 0.364; in assay [5] it was 0.763; in assay [6], 0.363. Besides, the figures for the composite z-score (in the assay with Sam68 (KHDRBS1); in assay [7]; in assay [8]) were 1.01, 1.12 and 0.779, respectively. Further, in assay [1], the composite Z-score is 0.0089 (inactive).

Regarding `NCCCCCCNC(=O)[C@@H]1C[C@@H]2C(=O)NCC(=O)N2[C@@H]1c1cccc(OCCO)c1`, the composite z-score with Albumin (Bos taurus) amounted to 0.432; in assay [2], 0.155; in [3] it was 0.0001; in [4], 0.695; in assay [5], 1.47; in assay [6], 0.758. In addition, the composite z-score in the assay on Sam68 (KHDRBS1) amounted to 1.2; in assay [7], 1.18; in assay [8], 0.828. The composite Z-score in assay [1] was 0.671 (inactive).

For `COCCCNC(=O)[C@@]1(c2ccc([N+](=O)[O-])cc2)CC(=O)N(C2CCCCC2)[C@@H]1c1ccc(CO)cc1I`, the composite z-score with Albumin (Bos taurus) is -0.102; in assay [2], -0.095; in assay [3], 0.0409; in [4], 0.427; in assay [5], 2.23; in assay [6], 0.426. For the same molecule, the figures for the composite z-score (with Sam68 (KHDRBS1); in [7]; in assay [8]) were 1.03, 0.151 and 1.14, respectively. For the same molecule, in [1], the composite Z-score was 2.09 (inactive).

With `CO[C@H]1O[C@H](CO)[C@@H](OC(=O)CCc2ccccc2)[C@@H]2OC(=O)[C@@H](Cc3ccc4ccccc4c3)C/C=C/C[C@H](Cc3ccc4ccccc4c3)C(=O)O[C@@H]12`, the composite z-score with Albumin (Bos taurus) was 0.199; in assay [2], -0.21; in [3] it was -0.172; in [4], 0.191; in assay [5] it was 1.18; in [6], 0.273. Moreover, the results for the composite z-score (with Sam68 (KHDRBS1); in assay [7]; in assay [8]) were -0.183, -1.34 and 0.208, respectively. Besides, in assay [1], the composite Z-score is 0.128 (inactive).

For the molecule `COc1ccc(C(O)C2C=CC3C(=O)N(c4ccccc4)C(=O)C3N2Nc2ccccc2F)c2ccccc12` (stereo not given), the composite z-score with Albumin (Bos taurus) was 0.968; in assay [2], 0.785; in assay [3], 0.579; in assay [4], 0.762; in [5], 2.23; in [6] it was 1.34. Besides, the composite z-score is 1.3 in the assay on Sam68 (KHDRBS1), -0.316 in [7] and 1.21 in assay [8]. Further, the composite Z-score in assay [1] was 0.882 (inactive).

As to `C#CCN(C(=O)OC(C)(C)C)[C@H](CO)c1ccccc1`, the composite z-score with Albumin (Bos taurus) was 0.632; in [2], -0.0043; in assay [3] it was -0.146; in assay [4], 0.0604; in assay [5], 0.125; in assay [6], 0.183. Further, the figures for the composite z-score (with Sam68 (KHDRBS1); in assay [7]; in assay [8]) were 0.689, 0.105 and 0.0388, respectively. Further, the composite Z-score in [1] is 0.32 (inactive).

For `O=C1NC(=O)C2C1C=CC(C(O)c1ccc(F)cc1)N2Nc1ccc(Cl)cc1Cl` (stereo not given), the composite z-score in the assay with Albumin (Bos taurus) is 0.369; in assay [2], 0.0488; in assay [3] it was -0.0113; in assay [4], 0.732; in assay [5], 2.4; in assay [6], 0.591. Moreover, the composite z-score in the assay with Sam68 (KHDRBS1) was 0.246; in [7] it was -0.242; in [8], -0.345. For the same molecule, in [1], the composite Z-score was 1.69 (inactive).

Take `C=CCN1C(=O)[C@@]2(O[C@@H](CCO)[C@H]([Si](C)(C)c3ccc(OC)cc3)[C@H]2C)c2cc(N3CCCCC3=O)ccc21`: the composite z-score with Albumin (Bos taurus) is 0.446; in assay [2], 0.239; in assay [3], -0.108; in [4], 0.429; in assay [5], 1.17; in assay [6] it was 0.0635. The composite z-score in the assay with Sam68 (KHDRBS1) amounted to 0.702; in [7], 0.285; in assay [8], 0.901. In addition, the composite Z-score in assay [1] is 0.734 (inactive).

On to `CCOC(=O)C[C@H]1[C@H](OC(=O)Cc2ccc3c(c2)OCO3)[C@@H](NC(=O)CC(C)C)c2cc(OCCCO)ccc2N1C(=O)c1ccc2ccccc2n1`, for which the composite z-score with Albumin (Bos taurus) is 0.808; in assay [2], 0.121; in assay [3], -0.162; in assay [4] it was -0.107; in [5], 0.26; in assay [6] it was -0.0904. The results for the composite z-score (in the assay with Sam68 (KHDRBS1); in assay [7]; in assay [8]) were 0.797, 0.386 and 0.369, respectively. Moreover, the composite Z-score in [1] was 0.0066 (inactive).

With `O=C1O[C@H](c2ccccc2)[C@H](c2ccccc2)N2[C@H]1[C@@H](C(=O)N1CCCCCCC1)[C@]1(C(=O)Nc3ccc(C#CCCO)cc31)[C@H]2c1ccc(O)cc1`, the composite z-score in the assay with Albumin (Bos taurus) came out at 0.777; in assay [2], 2.27; in [3], 1.18; in assay [4], 0.91; in assay [5], 4.64; in [6], 1.53. Further, the composite z-score with Sam68 (KHDRBS1) came to 1.35; in assay [7], 1.68; in assay [8], 1.17. The composite Z-score in [1] was 9.39 (active).

Consider `O=C(NCC(F)(F)F)[C@@H]1c2ccccc2C(=O)N(Cc2cc(C(F)(F)F)cc(C(F)(F)F)c2)[C@H]1c1ccc(CO)cc1`, for which the composite z-score in the assay with Albumin (Bos taurus) was 0.195; in assay [2] it was -0.154; in assay [3] it was -0.0984; in assay [4] it was 0.207; in assay [5] it was 0.729; in assay [6], 0.158. The composite z-score with Sam68 (KHDRBS1) was determined as 0.178; in assay [7], 0.0632; in assay [8] it was 0.209. In addition, the composite Z-score in assay [1] was -0.368 (inactive).

As for `C=C(CCCC)C(=O)CC[C@H](OC(=O)c1ccccc1-c1ccccc1C(=O)O)c1cccc(OCCO)c1`, the composite z-score is 0.314 with Albumin (Bos taurus); -0.161 in assay [2]; -0.126 in [3]; 0.749 in [4]; 0.729 in [5]; 1.07 in [6]. The composite z-score with Sam68 (KHDRBS1) is 0.225; in [7] it was -0.189; in assay [8], -1.14. For the same molecule, in assay [1], the composite Z-score was -0.634 (inactive).

For the origin of these results see PubChem BioAssay.
